For eight compounds, growth results are on record in PubChem BioAssay (NCI).

Among the test systems are HT29 colon; SNB-75 CNS; SNB-19 CNS; U251 CNS; PC-3 prostate; SK-MEL-5 melanoma; UACC-62 melanoma; LOX IMVI melanoma; SK-MEL-28 melanoma; SK-MEL-2 melanoma; SN12C renal; UO-31 renal; ACHN renal; CAKI-1 renal; A498 renal; CCRF-CEM leukemia; MOLT-4 leukemia; SR leukemia; TK-10 renal.
Assay in all cases: NCI-60 one-dose screen, 48 h (100 = growth as untreated, 0 = no growth, -100 = all killed)
What all share (details): 10 µM

About 83,000 compounds went through this panel and 20% of them were active in at least one assay; those are over-represented in the sample as a whole.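 Treatment: one concentration, 48 hours, 96-well format. Scoring: percent growth, with anything below 10 considered active.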 A number with no mark means an inactive call. Calls of active or inactive are those of the source.

For the compound `Nc1nc(-c2ccccc2Cl)cc(-c2ccc(Cl)cc2Cl)n1`, the growth in the assay with HT29 colon is 36.6%; in the assay with SNB-75 CNS it was 30.5%; in the assay on SNB-19 CNS it was 78.1%; in the assay with U251 CNS it was 65%; in the assay with PC-3 prostate it was 74.2%; in the assay on SK-MEL-5 melanoma it was 75.2%. The growth with UACC-62 melanoma is 63.1%; with LOX IMVI melanoma it was 55.4%; in the assay on SK-MEL-28 melanoma, 88%; in the assay with SK-MEL-2 melanoma, 96.3%; with SN12C renal it was 79.6%; with UO-31 renal, 62.5%. Further, the growth is 86% in the assay with ACHN renal; 68% with CAKI-1 renal; 53.7% with A498 renal; 57.5% in the assay on CCRF-CEM leukemia; 52.6% in the assay with MOLT-4 leukemia; 25.4% in the assay on SR leukemia.
In the case of `O=C1/C(=C\c2ccc(F)cc2)CN(C(=O)c2ccccc2)C/C1=C\c1ccc(F)cc1`, the growth with HT29 colon was -50.9% (active); in the assay on SNB-75 CNS, 48.1%; with SNB-19 CNS, 61.3%; in the assay with U251 CNS, -25% (active); with PC-3 prostate, 22.1%; with SK-MEL-5 melanoma, 34.3%. The growth is 4.27% (active) in the assay with UACC-62 melanoma; -55.9% (active) in the assay on LOX IMVI melanoma; 34.8% in the assay on SK-MEL-28 melanoma; 54.8% in the assay with SK-MEL-2 melanoma; 14.1% in the assay on SN12C renal; 38.7% with UO-31 renal. The growth with TK-10 renal is 79.7%; in the assay on CAKI-1 renal, 21.3%; with A498 renal, 52.3%; with CCRF-CEM leukemia, -12.6% (active); in the assay with MOLT-4 leukemia, 4.36% (active); with SR leukemia it was -15.1% (active).
Consider `COc1cc(-c2cc(-c3cc4c([nH]c5ccccc54)c(-c4cc(OC)c(OC)c(OC)c4)n3)cc(-c3ccccc3)n2)cc(OC)c1OC`, for which the growth in the assay on HT29 colon is 44.4%; with SNB-75 CNS, 36.2%; with SNB-19 CNS, 66%; with U251 CNS, 62.1%; with PC-3 prostate, 48.3%; in the assay with SK-MEL-5 melanoma, 40.1%. In addition, the growth with UACC-62 melanoma is 40%; in the assay with LOX IMVI melanoma, 59.5%; in the assay on SK-MEL-28 melanoma, 62.5%; in the assay with SK-MEL-2 melanoma it was 46%; with SN12C renal, 54.6%; in the assay on UO-31 renal it was 36.9%. Besides, the growth in the assay on ACHN renal is 62.8%; in the assay on CAKI-1 renal it was 32.9%; in the assay on A498 renal, 54.5%; in the assay with CCRF-CEM leukemia, 37.9%; with MOLT-4 leukemia it was 18.5%; in the assay on SR leukemia, 16.7%.
Regarding `COc1ccc2c(c1OC)O/C(=C\c1ncc([N+](=O)[O-])n1C)C2=O`, the growth with HT29 colon is -20.8% (active); with SNB-75 CNS it was 76.6%; in the assay on SNB-19 CNS, 66.2%; in the assay with U251 CNS it was 55.2%; with PC-3 prostate, 60.2%; with SK-MEL-5 melanoma, -66.5% (active). For the same compound, the growth was 0.211% (active) with UACC-62 melanoma; 0.891% (active) in the assay on LOX IMVI melanoma; -38% (active) in the assay on SK-MEL-28 melanoma; -58.9% (active) in the assay with SK-MEL-2 melanoma; 11.8% with SN12C renal; -42.8% (active) in the assay on UO-31 renal. Besides, the growth with TK-10 renal is 14.7%; in the assay with ACHN renal, -2.65% (active); with A498 renal, 68.8%; in the assay with CCRF-CEM leukemia, 4.93% (active); in the assay on MOLT-4 leukemia, 1.01% (active); with SR leukemia it was 6.02% (active).
Take `Cc1ccc(C(=O)N2C/C(=C/c3ccc(F)cc3)C(=O)/C(=C/c3ccc(F)cc3)C2)cc1`: the growth in the assay with HT29 colon is 74.1%; in the assay with SNB-75 CNS, 59.7%; in the assay with SNB-19 CNS it was 97.8%; in the assay on U251 CNS, 88.9%; in the assay with PC-3 prostate, 85.2%; with SK-MEL-5 melanoma, 94.6%. Also, the growth with UACC-62 melanoma was 86.3%; with LOX IMVI melanoma it was 54.5%; with SK-MEL-28 melanoma, 105%; in the assay with SK-MEL-2 melanoma, 84%; in the assay with SN12C renal, 92.4%; with UO-31 renal, 64.3%. The growth in the assay with TK-10 renal was 102%; in the assay with CAKI-1 renal it was 81.3%; in the assay with A498 renal it was 93.5%; in the assay on CCRF-CEM leukemia, 63.1%; in the assay on MOLT-4 leukemia, 71.6%; in the assay on SR leukemia, 20.4%.
On to `COc1ccc(C(=O)/C=C/c2cc(-c3cc(OC)c(OC)c(OC)c3)n[nH]2)cc1`, for which the growth in the assay on HT29 colon was 1.28% (active); in the assay on SNB-75 CNS, 43.6%; in the assay with SNB-19 CNS, 47.8%; in the assay on U251 CNS, -2.19% (active); in the assay on PC-3 prostate, 20.5%; in the assay on SK-MEL-5 melanoma it was 57.2%. Also, the growth is 52.3% in the assay with UACC-62 melanoma; -11.6% (active) with LOX IMVI melanoma; 79.4% with SK-MEL-28 melanoma; 70.4% in the assay with SK-MEL-2 melanoma; 25.1% in the assay with SN12C renal; 5.28% (active) in the assay on UO-31 renal. For the same compound, the growth with ACHN renal is 58.6%; with CAKI-1 renal it was 4.76% (active); with A498 renal, 62.2%; with CCRF-CEM leukemia, -35.9% (active); in the assay with MOLT-4 leukemia, 3.23% (active); in the assay with SR leukemia, -39.7% (active).
For the compound `c1ccc(CNc2ncnc3scc(-c4cccs4)c23)nc1`, the growth with HT29 colon is 91.2%; in the assay with SNB-75 CNS, 64.6%; in the assay on SNB-19 CNS, 67.2%; with U251 CNS, 75.7%; in the assay with PC-3 prostate, 58.6%; in the assay on SK-MEL-5 melanoma, 14.8%. Besides, the growth was 56% in the assay with UACC-62 melanoma; 74.2% with LOX IMVI melanoma; 96.7% in the assay with SK-MEL-28 melanoma; 72.2% in the assay with SK-MEL-2 melanoma; 63% with SN12C renal; 47.7% with UO-31 renal. Further, the growth in the assay on TK-10 renal is 126%; in the assay on CAKI-1 renal, 58%; in the assay on A498 renal, 27.6%; with CCRF-CEM leukemia, 63.7%; in the assay with MOLT-4 leukemia, 50.5%; in the assay on SR leukemia it was 61.5%.
As to `COc1ccc2c(c1)O/C(=C\c1ccc([N+](=O)[O-])o1)C2=O`, the growth is -33.1% (active) in the assay with HT29 colon; 58.7% with SNB-75 CNS; 59.7% with SNB-19 CNS; 9.08% (active) in the assay with U251 CNS; -2.47% (active) in the assay on PC-3 prostate; 13% with SK-MEL-5 melanoma. In addition, the growth was -37.6% (active) in the assay on UACC-62 melanoma; -64.7% (active) in the assay on LOX IMVI melanoma; 41.9% in the assay on SK-MEL-28 melanoma; -39.4% (active) in the assay on SK-MEL-2 melanoma; 6.92% (active) in the assay with SN12C renal; -73.5% (active) in the assay on UO-31 renal. For the same compound, the growth with TK-10 renal is -33.7% (active); with CAKI-1 renal, -2.99% (active); with A498 renal, 56.6%; in the assay on CCRF-CEM leukemia, 0.117% (active); in the assay on MOLT-4 leukemia, -0.0457% (active); in the assay on SR leukemia it was 7.61% (active).
